Common to all, as to experiment: NCI-60 one-dose screen, 48 h (100 = growth as untreated, 0 = no growth, -100 = all killed)
Holding throughout (details): 10 µM

The subject of experiment [1] is NCI-H23 lung.
For experiment [2], the system named is NCI-H322M lung.
The test system of experiment [3] is HOP-62 NSCLC.
In experiment [4] the test system is NCI-H460 lung.
In experiment [5] the test system is HOP-92 NSCLC.
For experiment [6], the system named is NCI-H522 lung.
Experiment [7] concerns A549/ATCC NSCLC.
Experiment [8] concerns 786-0 renal.
Experiment [9] has as its system COLO 205 colon.
The test system of experiment [10] is DU-145 prostate.
Experiment [11] concerns K-562 leukemia.
For experiment [12], the system named is MALME-3M melanoma.
For experiment [13], the system named is MDA-MB-231 breast.
Experiment [14] relates to RXF 393 renal.
For experiment [15], the system named is SF-268 CNS.
Experiment [16] has as its system SF-295 CNS.
For experiment [17], the system named is SF-539 CNS.
Experiment [18] deals with UACC-257 melanoma.
In experiment [19] the test system is M14 melanoma.
Experiment [20] relates to NCI-H226 lung.

This passage reports growth results from PubChem BioAssay (NCI).

SMILES strings stand for the structures. About 83,000 compounds went through this panel and 20% of them were active in at least one assay; those are over-represented in the sample as a whole.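 Method: cells in 96-well plates; compound added at one concentration; 48 h incubation; percent growth measured; values under 10 scored active.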 Unmarked numbers belong to inactive results. Activity calls are given as the source filed them.

In the case of `COc1cc(CNC(=O)C2CSC3(C)c4ccccc4C(=O)N23)cc(OC)c1OC` (stereo not given), the growth in experiment [1] is 96.9%; in experiment [2] it was 99.7%; in [3], 90.1%; in [4] it was 106%; in [5] it was 88.4%; in experiment [6] it was 68.8%. The growth in experiment [7] was 83.1%; in [8], 102%; in [9] it was 105%; in experiment [10], 109%; in experiment [11], 71.9%; in experiment [12], 109%. The growth is 98.3% in [13]; 98.7% in [14]; 101% in experiment [15]; 104% in experiment [16]; 98.2% in [17]; 73.8% in experiment [18]. Also, the growth in experiment [19] is 108%.
Consider `Cc1c2cnccc2c(C)c2c1c1cc(O)ccc1n2C(C)C`, for which the growth in experiment [1] was 0.21% (active); in experiment [20], 79.3%; in experiment [4], -10% (active); in experiment [6] it was -9.59% (active); in [7], 7.74% (active); in experiment [8], 5.57% (active). Further, the growth in experiment [9] was 17.9%; in [10], 12.1%; in experiment [11], 16.9%; in experiment [12], -17.9% (active); in [13] it was 9.51% (active); in experiment [14], -39.5% (active). In addition, the growth in experiment [15] is 9.03% (active); in [16], 34.5%; in experiment [17], 7.2% (active); in experiment [19], -19% (active).
`COCCn1cc(-c2nc(-c3cccnc3)cs2)c2cc(F)ccc21`: the growth in experiment [1] was 94%; in experiment [20] it was 91.5%; in experiment [4] it was 92.7%; in experiment [6] it was 70.6%; in experiment [7], 90.1%; in [8], 90.8%. Moreover, the growth was 104% in [9]; 90.4% in experiment [10]; 95.2% in experiment [11]; 99.8% in experiment [12]; 92.3% in experiment [13]; 99.5% in experiment [14]. Further, the growth is 90.7% in experiment [15], 95.6% in experiment [16], 80.9% in experiment [17] and 96.2% in experiment [19].
Consider `O=C1NC(=O)c2c(CCCSc3nc4ccccc4c(=O)n3CCc3ccccc3)cccc21`, for which the growth in experiment [1] is 76.7%; in [20], 82.9%; in experiment [4] it was 83.8%; in experiment [6], 89.3%; in experiment [7], 89.4%; in experiment [8], 78.6%. The growth in experiment [9] is 118%; in experiment [10] it was 111%; in experiment [11], 89.7%; in experiment [13], 65.8%; in experiment [14], 92.8%; in [15], 91.2%. The growth was 44.9% in experiment [16], 65.7% in experiment [17], 105% in experiment [18] and 98.1% in experiment [19].
In the case of `CCCCc1oc2ccccc2c1C(=O)c1cc(I)c(OCCN(CC)CC)c(I)c1`, the growth is -38.9% (active) in experiment [1]; -36% (active) in experiment [20]; -76.7% (active) in experiment [4]; 9.9% (active) in experiment [7]; -90.5% (active) in experiment [8]; -79.8% (active) in experiment [9]. The growth was 34.1% in experiment [10]; -72.6% (active) in experiment [12]; -79.8% (active) in [13]; -70.3% (active) in experiment [14]; 30.8% in [15]; -66.7% (active) in experiment [16]. The growth in experiment [17] is -19% (active); in [18] it was -61% (active); in [19], -75.3% (active).
For `CCCCCCCCCCCCCCCCCC[n+]1ccc2c(C)c3c(c(C)c2c1)c1cc(O)ccc1n3CC`, the growth is 4.06% (active) in experiment [1]; 58% in experiment [20]; 6.93% (active) in experiment [4]; 29.2% in experiment [6]; 13.9% in [7]; 5.53% (active) in experiment [8]. The growth in [9] was -46.6% (active); in [10] it was 40.4%; in [11], 9.4% (active); in experiment [12], -55.2% (active); in experiment [13], 19%; in [14], -7.68% (active). The growth was 4.77% (active) in [15], -1.22% (active) in [16], -21.2% (active) in experiment [17] and -2.39% (active) in experiment [19].
For `CCOC(=O)c1sc2ncnc(Nc3ccc4c(cnn4C(=O)Nc4ccccc4)c3)c2c1C`, the growth in experiment [1] is 60.6%; in [20], 109%; in experiment [4] it was 49.2%; in experiment [6] it was 64.5%; in [7], 56.7%; in [8], -2.26% (active). The growth was 70.1% in [9]; 64.6% in experiment [10]; 91.6% in experiment [11]; 32.7% in experiment [12]; 37.2% in experiment [13]; 55.4% in [14]. The growth in experiment [15] was 66.2%; in experiment [16], 98.3%; in experiment [17], 19.2%; in [19], 63.7%.
For `C[C@@H](O)[C@H]1C(=O)N2C(C(=O)O)=C(SC3CN[C@H](C(=O)N(C)C)C3)[C@H](C)[C@H]12` (stereo not given in full), the growth is 97.2% in experiment [1]; 99.2% in [20]; 102% in [4]; 96.6% in experiment [7]; 103% in experiment [8]; 113% in experiment [9]. For the same compound, the growth is 110% in [10]; 92.9% in experiment [12]; 99.6% in experiment [13]; 114% in experiment [14]; 105% in experiment [15]; 96.2% in [16]. The results for the growth in experiment [17], in experiment [18] and in experiment [19] were 113%, 106% and 100%, respectively.
Consider `Cc1ccc(-n2c(C)nn3c(=O)c4c5c(sc4nc23)CN(C)CC5)cc1`, for which the growth was 97.4% in experiment [1]; 98.3% in experiment [20]; 109% in [4]; 71.5% in [6]; 73.7% in experiment [7]; 86.3% in experiment [8]. Further, the growth in experiment [9] is 103%; in [10], 99.8%; in experiment [11] it was 100%; in [12], 93.7%; in experiment [13], 96.3%; in experiment [14], 105%. Also, the growth is 94.1% in experiment [15], 98.1% in [16], 101% in experiment [17] and 95.8% in experiment [19].
With `Cc1ccccc1N1C(=O)c2cc(S(N)(=O)=O)c(Cl)cc2NC1C` (stereo not given), the growth in [1] was 101%; in [20], 112%; in experiment [4], 111%; in experiment [7] it was 100%; in [8], 99.6%; in experiment [9] it was 118%. Further, the growth in [10] was 111%; in experiment [12], 103%; in experiment [13], 119%; in [14] it was 128%; in [15], 106%; in experiment [16], 103%. Further, the growth in experiment [17] is 111%; in experiment [18], 102%; in [19] it was 111%.
